Experimental findings from the supplement of paper PMC6555819 are described below.

The subject of one test is PXR:RXRa (NR concentration 270 nM, RXRa partner concentration 90 nM). Description: PBM binding z-score (relative to random genomic background probes); higher = stronger binding; sequences stand for … in GC…GCGATTGACAGCGTAGAATGAAGG
In outline:
(§1)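 Ligand-free nuclear receptor dimers were applied to custom Agilent 4×180K protein-binding microarrays whose double-stranded probes carried direct-repeat seeds, single-nucleotide variants, half-site ablations and random human genomic background sequences in 34-nt variable regions. Incubation lasted 1 h. Binding z-scores were computed against the random background probes from regression-normalized fluorescence.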
For the sequence TCTTGTAGATGAATAGAGGTTAAGAAAGTGCGCT, the PBM binding z-score came out at 3.01.
With AGAATTAGGTTACCAAAGATCAGGGAAACGCTTG, the PBM binding z-score was 0.000566.
ATCTCTAAGTAAAGTTCAGTGAAAGATCGATAGA yielded a PBM binding z-score of 2.03.
Still for that read-out and setting: the same measure for AATAGAGGGTCACTAGGCCAGAGTAGGTACGAAT: 1.95; for AGAACGAGGGCACGCTGATTTGATAGCAGAGTAG: 0.514; for GGAACGAGGGCAAGTTGATGGCAGAGTTTGATGG: 0.948.
CCTAGTTGGTCAATGTCACACACGCTATAGGTAC: the PBM binding z-score came out at 0.71.
The same measure, in the same setting: the result for TCATTTAGGTAATACAGGTGAAAGTCGGCATCTA reads 1.06.
The same measure, in the same setting: the same measure for CCTTACGGGTTACTGACAGGTTATAGCATTTGGA: 0.825; for ACTATTCGTTGACTTAGGGCAACCGATACGACGC: 0.152; for ACCTCTAGGTAAGACTCAGTTCAGTGAAGAACGC: 0.405.
The same measure, in the same setting: the same measure for CGTCCAAGGTCAATGCTAGGTCAGTGAAAGCATT: 5.01.
For ACTATTAGTTGAGACGAGGGCAACCGCTAGGTTG, the PBM binding z-score worked out at 1.55.
In the case of TCTTGTAGATCAAAAGAGGTTAAGAAAGTGCGCT, the PBM binding z-score is 2.86.
The same measure, in the same setting: the same measure for CGAACGAGGGCATGAGTTGAGAGCAAATGCCGAT: 0.363; for GCTATTAGTTGAAAGGGCAACCAAATGATTCTCG: 0.803; for CAAACTAGGTCAAAGGTCAAAGGCGAGCCAACCA: 6.93.
Still for that read-out and setting: the result for GCTTGTAGATCAACGTTAAGAAAGACTAAGCTAA reads -0.51.

A further test concerns PXR homodimer (NR concentration 270 nM). Described as above. In outline: as §1
For ATATGTAGGTTAGCTGTGGTCATTCAGACTAGGC, the PBM binding z-score was 0.0563.
Still for that read-out and setting: the same measure for TCTCGGAGGACACGAAAGGTCAGCGCTCGACATC: 0.337; for TCCTGTAGATCAAAGGTTAAGAAAGCCGAAGCCT: -0.679; for TCTAGTTGGTCGAAGGTCACACACTCGAAATGCG: 1.06.
Still for that read-out and setting: the result for TCATATAGGTAAAGGTGAAAGTCGAACGATATGA reads -0.047; that for TAGCCTAGGTCATTCATGGGCCAGTATAGAAAGC, -0.168; that for AGAATGAGCTTATACGTAGATCAGGGAAGAAAGT, -0.186.
Take GCGACTGGGGCAAAGCAGGTTACCATAAGGTTGG: the PBM binding z-score is -0.59.
The same measure, in the same setting: the result for ACTAGTTTGTCAGCTGAGGTCACACACAATTCGG reads 2.34; that for ATACCAAGGTGTTCGTGAGGTCGTTGATACTAAC, 1.6; that for CCAGACAGGTGAAAGGTAAGTCAGTCTGGTACGC, -0.131.
AGAATGAGGTTATACGTATATCAGGGAAGAAAGT came in with a PBM binding z-score of 0.473.
The same measure, in the same setting: the result for GCTATTAGTTGAAAGGGCTACCGAATGATTCTCG reads -0.174; that for CCTACTGGGCCAAAGGTCATTGTTTCCAATGCTC, 1.86; that for GCTAGCAGGCCATTTGGGTCTCTCAATGACGGGC, -0.68.
Still for that read-out and setting: the result for TCGAGTAGGTTAGTTGGGGCATTCAGCCAACATA reads -0.15; that for AATACAGGGCCACTAGGCCAGAGTAGGTACGAAT, -0.266.
Same read-out and setting: the same measure for ATACGTAGGTTAGCTGGGGTCATTCAGACTAGGC: 4.22; for GCTAGTTGGCCAGTAAAAGGTCACACACCGGTCG: 0.59; for TGTCAAAGTTCAGAGGTAACGTAAGTATCCACAC: 0.858.
For ATCTCTAGGTCAGACTCAGTTCAGTGAAGAACGC, the PBM binding z-score is 1.69.
On to TCACATAGGTAAAAGGTGAAAGTCGGTGTGGTAA, for which the PBM binding z-score was 0.153.
Same read-out and setting: the result for TCTTGTAGATGAATAGAGGTTAAGAAAGTGCGCT reads 0.505; that for AGAATTAGGTTACCAAAGATCAGGGAAACGCTTG, 0.073; that for ATCTCTAAGTAAAGTTCAGTGAAAGATCGATAGA, 1.8.
Take AATAGAGGGTCACTAGGCCAGAGTAGGTACGAAT: the PBM binding z-score is -0.034.
For AGAACGAGGGCACGCTGATTTGATAGCAGAGTAG, the PBM binding z-score is -0.166.
The sequence GGAACGAGGGCAAGTTGATGGCAGAGTTTGATGG displayed a PBM binding z-score of 0.748.
Take CCTAGTTGGTCAATGTCACACACGCTATAGGTAC: the PBM binding z-score was determined as 0.574.
The same measure, in the same setting: the same measure for TCATTTAGGTAATACAGGTGAAAGTCGGCATCTA: 0.701.
On to CCTTACGGGTTACTGACAGGTTATAGCATTTGGA, for which the PBM binding z-score was found to be 0.22.
The same measure, in the same setting: the result for ACTATTCGTTGACTTAGGGCAACCGATACGACGC reads 0.211; that for ACCTCTAGGTAAGACTCAGTTCAGTGAAGAACGC, 0.515.
On the same count and under the same terms, the same measure for CGTCCAAGGTCAATGCTAGGTCAGTGAAAGCATT: 1.68; for ACTATTAGTTGAGACGAGGGCAACCGCTAGGTTG: 0.226.
Same read-out and setting: the result for TCTTGTAGATCAAAAGAGGTTAAGAAAGTGCGCT reads 0.102; that for CGAACGAGGGCATGAGTTGAGAGCAAATGCCGAT, -0.12.
In turn, GCTATTAGTTGAAAGGGCAACCAAATGATTCTCG returned a PBM binding z-score of 0.104.
On the same count and under the same terms, the result for CAAACTAGGTCAAAGGTCAAAGGCGAGCCAACCA reads 1.55; that for GCTTGTAGATCAACGTTAAGAAAGACTAAGCTAA, -0.226.

Another test concerns RARa:RXR (NR concentration 270 nM, RXRa partner concentration 90 nM). Described as above. In outline: as §1
Consider ATATGTAGGTTAGCTGTGGTCATTCAGACTAGGC, for which the PBM binding z-score was found to be 1.3.
Sequence TCTCGGAGGACACGAAAGGTCAGCGCTCGACATC yielded a PBM binding z-score of 4.86.
The same measure, in the same setting: the same measure for TCCTGTAGATCAAAGGTTAAGAAAGCCGAAGCCT: 2.85.
Still for that read-out and setting: the result for TCTAGTTGGTCGAAGGTCACACACTCGAAATGCG reads 4.17; that for TCATATAGGTAAAGGTGAAAGTCGAACGATATGA, 1.71.
On the same count and under the same terms, the same measure for TAGCCTAGGTCATTCATGGGCCAGTATAGAAAGC: 2.61; for AGAATGAGCTTATACGTAGATCAGGGAAGAAAGT: -0.221.
In turn, GCGACTGGGGCAAAGCAGGTTACCATAAGGTTGG had a PBM binding z-score of 0.0364.
On to ACTAGTTTGTCAGCTGAGGTCACACACAATTCGG, for which the PBM binding z-score came out at 4.4.
On the same count and under the same terms, the result for ATACCAAGGTGTTCGTGAGGTCGTTGATACTAAC reads 2.11; that for CCAGACAGGTGAAAGGTAAGTCAGTCTGGTACGC, 1.06; that for AGAATGAGGTTATACGTATATCAGGGAAGAAAGT, 1.92.
Still for that read-out and setting: the same measure for GCTATTAGTTGAAAGGGCTACCGAATGATTCTCG: -0.0219.
Same read-out and setting: the same measure for CCTACTGGGCCAAAGGTCATTGTTTCCAATGCTC: 6.23; for GCTAGCAGGCCATTTGGGTCTCTCAATGACGGGC: -0.418.
TCGAGTAGGTTAGTTGGGGCATTCAGCCAACATA had a PBM binding z-score of 0.117.
On the same count and under the same terms, the same measure for AATACAGGGCCACTAGGCCAGAGTAGGTACGAAT: -0.268; for ATACGTAGGTTAGCTGGGGTCATTCAGACTAGGC: 5.33; for GCTAGTTGGCCAGTAAAAGGTCACACACCGGTCG: 5.25.
Same read-out and setting: the result for TGTCAAAGTTCAGAGGTAACGTAAGTATCCACAC reads 3.43.
On the same count and under the same terms, the same measure for ATCTCTAGGTCAGACTCAGTTCAGTGAAGAACGC: 2.07; for TCACATAGGTAAAAGGTGAAAGTCGGTGTGGTAA: 3.24; for TCTTGTAGATGAATAGAGGTTAAGAAAGTGCGCT: 1.86.
On to AGAATTAGGTTACCAAAGATCAGGGAAACGCTTG, for which the PBM binding z-score turned out to be 0.336.
ATCTCTAAGTAAAGTTCAGTGAAAGATCGATAGA came in with a PBM binding z-score of 1.34.
The same measure, in the same setting: the result for AATAGAGGGTCACTAGGCCAGAGTAGGTACGAAT reads 2.89; that for AGAACGAGGGCACGCTGATTTGATAGCAGAGTAG, 1.
The same measure, in the same setting: the same measure for GGAACGAGGGCAAGTTGATGGCAGAGTTTGATGG: 0.523; for CCTAGTTGGTCAATGTCACACACGCTATAGGTAC: 0.851; for TCATTTAGGTAATACAGGTGAAAGTCGGCATCTA: 1.43.
On the same count and under the same terms, the result for CCTTACGGGTTACTGACAGGTTATAGCATTTGGA reads 1.51; that for ACTATTCGTTGACTTAGGGCAACCGATACGACGC, 0.392.
Regarding ACCTCTAGGTAAGACTCAGTTCAGTGAAGAACGC, the PBM binding z-score worked out at 0.112.
Consider CGTCCAAGGTCAATGCTAGGTCAGTGAAAGCATT, for which the PBM binding z-score turned out to be 6.41.
Still for that read-out and setting: the result for ACTATTAGTTGAGACGAGGGCAACCGCTAGGTTG reads 0.773; that for TCTTGTAGATCAAAAGAGGTTAAGAAAGTGCGCT, 1.79.
Still for that read-out and setting: the result for CGAACGAGGGCATGAGTTGAGAGCAAATGCCGAT reads 0.437; that for GCTATTAGTTGAAAGGGCAACCAAATGATTCTCG, 1.48; that for CAAACTAGGTCAAAGGTCAAAGGCGAGCCAACCA, 9.2.
GCTTGTAGATCAACGTTAAGAAAGACTAAGCTAA: the PBM binding z-score is -0.0818.
